“And” between values parts separate entries of the source, which are not always exact repeats. Identical values can stand only once. Values without a mark were called inactive. Records with an inconclusive call do not appear. Where a call stands in place of a potency, no number is given. The source made the active and inactive calls. Calls come from the whole dose curve; as a rule, active = well fitted curve in the direction sought with a large enough effect; inconclusive = small, poorly fitted or top-dose-only effect, or another doubt; inactive = no such curve, though single readings can be large; an effect the other way counts as inactive or inconclusive.
Legend:
[1] = molecular target: Glutathione peroxidase 1 (Homo sapiens) (UniProt P07203); experiment: Primary qHTS Assay for Inhibitors of Recombinant Selenoprotein Glutathione Peroxidase 1 (GPX1) (AID 1845191); note: nearly all actives have a fitted effect of over 65% in size; note: potency is the fitted concentration of half-maximal effect
Procedure, shortened: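 Recombinant GPX1 (10 nM final) was preincubated with compound for 30 min at room temperature, then reacted with 1 mM GSH, 0.5 mM CHP, 0.5 mM NADPH and 100 nM glutathione reductase; NADPH fluorescence (340/450 nm) was read at 0 and 15 min.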

[2] = molecular target: Phospholipid hydroperoxide glutathione peroxidase GPX4 (Homo sapiens) (UniProt P36969); experiment: Primary qHTS Assay for Inhibitors of Recombinant Selenoprotein Glutathione Peroxidase 4 (GPX4) (AID 1845192); note: nearly all actives have a fitted effect of over 65% in size; note: potency is the fitted concentration of half-maximal effect; for activity change, negative = inhibition: series mostly up to about 50 µM
Procedure, shortened: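 GR-coupled readout: 100 nM GR, 1 mM GSH, 0.5 mM NADPH; NADPH fluorescence (ex 340/em 450 nm) read at t=0 and after 15 min RT. GPX4 200 nM, preincubated 30 min with compound; substrate 0.5 mM CHP.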

[3] = molecular target: Luciferin 4-monooxygenase (Photinus pyralis) (UniProt P08659); experiment: Primary firefly luciferase (FLuc) qHTS assay for identification of artifact compounds. (AID 1845220); note: nearly all actives have a fitted effect of over 60% in size; note: potency is the fitted concentration of half-maximal effect; for activity change, negative = inhibition: series mostly up to about 54 µM
Procedure, shortened: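 Reaction readout was CCD-imaged luminescence, taken 5 min after adding 10 nM purified firefly enzyme to compound-treated wells holding 10 uM luciferin and ATP in pH 7.6 buffer.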

[4] = Primary fluorescence-based thiol-reactive (MSTI) qHTS assay for identification of artifact compounds. (AID 1845221); note: nearly all actives have a fitted effect of over 65% in size; note: potency is the fitted concentration of half-maximal effect
Procedure, shortened: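 MSTI probe at 4 uM final in 2% DMSO/PBS pH 7.4; compounds, 1 h at room temperature in dark. Fluorescence Ex/Em 525/598 nm, normalised to Acetyl-MSTI and MSTI, fitted to 4-parameter Hill.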

[5] = system: Nanoluciferase (engineered Oplophorus gracilirostris luciferase); experiment: Primary Nanoluciferase (NLuc) qHTS assay for identification of artifact compounds. (AID 1845222); note: potency is the fitted concentration of half-maximal effect
Procedure, shortened: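 Concentration-response data were obtained by luminescence after 5 min with Nano-Glo substrate at 1:100. The enzyme was diluted S16 NLuc-expressing cell medium, preincubated with compound for 15 min at RT. Curves were fitted with a 4-parameter Hill model.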

[6] = Primary redox qHTS assay for identification of artifact compounds. (AID 1845223)
Procedure, shortened: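 Amplex Red (25 uM) and HRP (250 mU/mL) in HBSS, with compounds for 15 min, then 250 uM DTT for 30 min, room temperature, dark. Fluorescence 525/598 nm read; normalized to DMSO and 10 uM DA3003; Hill fit.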

Sequence of Phospholipid hydroperoxide glutathione peroxidase GPX4 (Homo sapiens) (P36969 whole entry, looked up): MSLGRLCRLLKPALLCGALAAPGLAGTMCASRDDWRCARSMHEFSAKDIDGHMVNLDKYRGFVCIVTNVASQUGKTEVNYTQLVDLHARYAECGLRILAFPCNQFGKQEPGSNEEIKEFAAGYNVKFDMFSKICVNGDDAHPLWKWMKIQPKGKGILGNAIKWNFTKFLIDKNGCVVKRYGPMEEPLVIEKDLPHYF
Sequence of Glutathione peroxidase 1 (Homo sapiens) (P07203 whole entry, looked up): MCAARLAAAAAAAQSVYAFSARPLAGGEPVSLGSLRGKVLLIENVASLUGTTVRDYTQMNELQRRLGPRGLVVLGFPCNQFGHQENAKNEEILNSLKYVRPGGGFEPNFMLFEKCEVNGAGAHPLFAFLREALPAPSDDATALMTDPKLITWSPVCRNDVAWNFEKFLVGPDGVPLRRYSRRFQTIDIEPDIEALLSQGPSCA

| Compound | Potency [1] | Potency [2] | Potency [3] | Potency [4] | Potency [5] | Potency [6] | activity change, negative = inhibition [2] |
| --- | --- | --- | --- | --- | --- | --- | --- |
| COCCn1c2c([n+](Cc3cnccn3)c1C)C(=O)c1ccccc1C2=O | inactive | inactive |  |  |  |  |  |
| CN1CCN(c2ccc3nc(-c4c(N)c5c(F)cccc5[nH]c4=O)[nH]c3c2)CC1 | inactive | inactive |  |  |  |  |  |
| Cn1cncc1[C@@](N)(c1ccc(Cl)cc1)c1ccc2c(c1)c(-c1cccc(Cl)c1)cc(=O)n2C | inactive | inactive |  |  |  |  |  |
| COC(=O)C[C@](O)(CCCC(C)(C)O)C(=O)O[C@@H]1C(OC)=C[C@]23CCCN2CCc2cc4c(cc2[C@H]13)OCO4 | inactive | inactive |  |  |  |  |  |
| CC(C)(C)c1cc(C(C)(C)C)c(NC(=O)c2c[nH]c3ccccc3c2=O)cc1O | inactive | 17.8 µM (active) |  |  |  |  |  |
| CN[C@H]1CCc2cc(OC)c(OC)c(OC)c2-c2ccc(OC)c(=O)cc21 | inactive | inactive |  |  |  |  |  |
| CCN1CCN(Cc2ccc(-c3cc4c(N[C@H](C)c5ccccc5)ncnc4[nH]3)cc2)CC1 | inactive | 22.7 µM (active) |  |  |  |  |  |
| Cc1nc2cnc3ccc(C#Cc4cccnc4)cc3c2n1-c1ccc(C(C)(C)C#N)cc1 | inactive | inactive |  |  |  |  |  |
| Cc1ccc(S(=O)(=O)Nc2cc(Cl)ccc2C(=O)Nc2nc(-c3ccccc3)cs2)cc1 | inactive |  |  |  |  |  |  |
| CN(C)CCCN=c1c2ccccc2n(C)c2[nH]c(=O)n(C)c(=O)c12 | inactive | inactive |  |  |  |  |  |
| O=C(NCCS(=O)(=O)c1ccc(C(F)(F)F)cn1)c1ccc(Cl)cc1 | inactive | inactive |  |  |  |  |  |
| COC(=O)C1=C(C)NC(C)=C(C(=O)OCCN2CCN(C(c3ccccc3)c3ccccc3)CC2)C1c1cccc([N+](=O)[O-])c1 (stereo unspecified) | inactive | inactive |  |  |  |  |  |
| O=C(O)c1ccc2cc(-c3ccc(O)c(C45CC6CC(CC(C6)C4)C5)c3)ccc2c1 | inactive |  |  |  |  |  |  |
| CC(C)c1ccc(Cn2ccc3c4c(N)nc(NC5CC5)nc4ccc32)cc1 | inactive | 18 µM (active) |  |  |  |  |  |
| O=C(Nc1ncc(-c2cc(C(F)F)nn2-c2c(Cl)cccc2Cl)s1)C1CC1 | inactive | inactive | inactive | inactive | inactive | inactive |  |
| Nc1ccccc1NC(=O)c1ccc(CNC(=O)OCc2cccnc2)cc1 | inactive | inactive | inactive | inactive | inactive | inactive |  |
| COc1ccc2c(OCc3nnc4ccc(-c5ccccc5)nn34)ccnc2c1 | inactive | inactive | inactive | inactive | inactive | inactive |  |
| NC(=O)c1cccc2cn(-c3ccc([C@@H]4CCCNC4)cc3)nc12 | 18.3 µM (active) and 22.7 µM (active) | 16.1 µM (active) | inactive | inactive | inactive | inactive |  |
| Nc1cc(C(F)(F)F)c(-c2cc(N3CCOCC3)nc(N3CCOCC3)n2)cn1 | inactive | inactive | inactive | inactive | inactive | inactive |  |
| Cc1cc(C(=O)N2CCN(c3cccc(Cl)c3)CC2)n(-c2ccccc2)n1 | inactive | inactive | inactive | inactive | inactive | inactive |  |

| Compound | Potency [1] | Potency [2] | Potency [3] | Potency [4] | Potency [5] | Potency [6] | activity change, negative = inhibition [2] |
| --- | --- | --- | --- | --- | --- | --- | --- |
| Clc1cccc(-c2nnnn2Cc2cccnc2)c1Cl | inactive | inactive | inactive | inactive | inactive | inactive |  |
| O=C(c1cncc(Br)c1)N1CCC(N2CCCC2)CC1 | inactive | inactive | inactive | inactive | inactive | inactive |  |
| COc1cc(-c2nn(C3CCC(N4CCN(C(C)=O)CC4)CC3)c3ncnc(N)c23)ccc1NC(=O)c1cc2ccccc2n1C (stereo unspecified) | inactive | inactive | inactive | inactive | inactive | inactive |  |
| Cc1cnc(Nc2ccc(F)cc2Cl)nc1-c1c[nH]c(C(=O)N[C@H](CO)c2cccc(Cl)c2)c1 | inactive | inactive | inactive | inactive | inactive | inactive |  |
| COc1cc2c(Oc3ccc4[nH]c(C)cc4c3F)ncnc2cc1OCCCN1CCCC1 | inactive | inactive | inactive |  |  |  |  |
| NC(=O)Nc1cc(-c2cccc(F)c2)sc1C(=O)N[C@H]1CCCNC1 | inactive | inactive | inactive | inactive | inactive | inactive |  |
| O=C(CCCCCCC(=O)Nc1ccc([C@H]2O[C@@H](CSc3nc(-c4ccccc4)c(-c4ccccc4)o3)C[C@@H](c3ccc(CO)cc3)O2)cc1)NO | inactive |  | inactive | inactive | inactive | inactive | -22.8% [at 9.73 µM] |
| COc1cccc(-c2ccc(NC(=O)C3=C(C(=O)O)CCC3)c(F)c2)c1 | inactive | inactive | 5.36 µM (active) | inactive | 12 µM (active) | inactive |  |
| O=C(NC1CCNCC1)c1[nH]ncc1NC(=O)c1c(Cl)cccc1Cl | inactive | inactive |  |  |  |  |  |
| COc1cc2c(Oc3ccc(-c4cnc(Nc5ccc(F)cc5)n(C)c4=O)cc3F)ccnc2cc1OCCCN1CCOCC1 | inactive | inactive | inactive | inactive | inactive |  |  |
| COc1cc2c(Oc3ccc(NC(=O)C4(C(=O)Nc5ccc(F)cc5)CC4)cc3F)ccnc2cc1OCCCN1CCOCC1 | inactive | inactive | inactive | inactive | inactive | inactive |  |
| Cc1cnc(-c2cnc(NCCNc3ccc(C#N)cn3)nc2-c2ccc(Cl)cc2Cl)[nH]1 | inactive | inactive | inactive | inactive | 3.38 µM (active) |  |  |
| COc1cccc(Nc2c(C(N)=O)cnc3c(C)cc(S(=O)(=O)c4cccc(C(=O)N(C)C)c4)cc23)c1 | inactive | inactive | inactive | inactive | inactive | inactive |  |
| COc1ccc(F)c(F)c1C(=O)c1cnc(NC2CCN(S(C)(=O)=O)CC2)nc1N | inactive | inactive | inactive | inactive | inactive | inactive |  |
| c1ccc2c(CCNc3ccc(Nc4ccncc4)cc3)c[nH]c2c1 | inactive | inactive | inactive | 2.67 µM (active) | inactive | inactive |  |
| O=C(CCCCCCNC(=O)c1cnc(N(c2ccccc2)c2ccccc2)nc1)NO | inactive | inactive | inactive | inactive | inactive |  |  |
| Cn1cc(-c2ccncc2)c(-c2ccc(OCc3ccc4ccccc4n3)cc2)n1 | inactive | inactive | inactive | inactive |  |  |  |
| Fc1cc(-c2cccc3ncc(-c4cnn(C5CCNCC5)c4)nc23)cc(F)c1CN1CCOCC1 | inactive | inactive | inactive | inactive |  |  |  |
| CS(=O)(=O)c1ccc(-c2cnc(N)c(C(=O)Nc3ccccc3)n2)cc1 | inactive | inactive | inactive | inactive | inactive | inactive |  |
| CC(=O)Nc1nc(C)c(-c2ccc(Cl)c(S(=O)(=O)NCCO)c2)s1 | inactive | inactive | inactive | inactive | inactive | inactive |  |

| Compound | Potency [1] | Potency [2] | Potency [3] | Potency [4] | Potency [5] | Potency [6] | activity change, negative = inhibition [2] |
| --- | --- | --- | --- | --- | --- | --- | --- |
| CC(C)Nc1cc(C(F)(F)F)cc2nc(NC(=O)c3cccnc3)nn12 | inactive | inactive | inactive | inactive | inactive | inactive |  |
| Cc1ccc(-c2ncn(-c3ccc(Nc4nccc(-c5cccc(N6CCOCC6)c5)n4)cc3)n2)cn1 | inactive | inactive |  |  |  |  |  |
| O=C(Cc1ccc(-c2ccc(OCCN3CCOCC3)cc2)cn1)NCc1ccccc1 | inactive | inactive | inactive | inactive | inactive | inactive |  |
| COC(=O)c1ccc2c(C(=Nc3ccc(N(C)C(=O)CN4CCN(C)CC4)cc3)c3ccccc3)c(O)[nH]c2c1 | inactive | inactive | inactive | inactive |  |  |  |
| CC(=O)OCCN1C(=O)c2c(C)nc3ccc(S(=O)(=O)N4CCOCC4)cc3c2C1=O | inactive | inactive |  |  |  |  |  |
| Cn1c2cc(S(C)=O)sc2c2cnn(Cc3cccc(N)c3)c(=O)c21 (stereo unspecified) | inactive | inactive |  |  |  |  |  |
| C=CC(=O)Nc1cc2c(Nc3ccc(F)c(Cl)c3)ncnc2cc1C#CC(C)(C)N1CCN(C)CC1 | inactive | inactive |  |  |  |  |  |
| COc1ccc(OC)c(-c2nnc3ccc(-c4ccc(OC)c(O[C@@H]5CCOC5)c4)nn23)c1 | inactive | inactive | inactive | inactive | inactive | inactive |  |
| COC(=O)Nc1nc2ccc(C(=O)c3ccc(F)cc3)cc2[nH]1 | inactive | inactive | inactive | inactive | inactive | inactive |  |
| CNC(=O)c1cc(Oc2ccc(NC(=O)Nc3cc(C(C)(C)C)nn3-c3ccc4ncccc4c3)c(F)c2)ccn1 | inactive | inactive | inactive | inactive |  |  |  |
| OCc1ccc(-c2ccc(-c3ccc(CO)s3)o2)s1 | inactive | inactive | 1.31 µM (active) | 2.6 µM (active) |  | inactive |  |
| CCNC(=O)Nc1ccc2ncc(Nc3ccc(C)cc3)nc2n1 | inactive | inactive | inactive | inactive | inactive | inactive |  |
| Cc1nc(N)ncc1-c1nc(N2CCOCC2)c2sc(C(C)(C)O)cc2n1 | inactive | inactive | inactive | inactive | inactive | inactive |  |
| CN(C)CC(C)(C)CNc1nn2c(-c3ccccc3)nnc2cc1C1CCC1 | inactive | inactive | inactive | inactive | inactive | inactive |  |
| CN1CCN(Cc2ccc(NC(=O)Nc3ccc(Oc4cc(NC(=O)C5CC5)ncn4)cc3)cc2C(F)(F)F)CC1 | inactive | inactive | inactive | inactive |  | inactive |  |
| CCN(CC)CCNC(=O)c1ccc2nc(-c3ccccc3)c(-c3ccc(CN4CCC(n5c(=O)[nH]c6ccccc65)CC4)cc3)nc2c1 | inactive | inactive | inactive | inactive | inactive | inactive |  |
| Cc1ccc(C(=O)Nc2cccc(C(F)(F)F)c2)cc1-c1ccc2nc(NCCN3CCOCC3)ncc2c1 | inactive | inactive | inactive | inactive | inactive | inactive |  |
| CC(C)CC(=O)Nc1n[nH]c2c1CN(C(=O)C1CCN(C)CC1)C2(C)C | inactive | inactive | inactive | inactive | inactive | inactive |  |
| COc1cc(C(=O)N2CCC(N3CCN(C)CC3)CC2)ccc1Nc1ncc2c(n1)N(C)c1ccccc1C(=O)N2C | inactive | inactive | inactive | inactive | inactive | inactive |  |
| CCCCOc1c(C(=O)c2c(F)cc(C)cc2F)cnc2n[nH]cc12 | inactive | inactive | inactive | inactive | inactive | inactive |  |
